Measured values from PubChem BioAssay.
Activity calls are given as the source filed them.

Tests used:
[1] = compounds binding Alexa647 anti-His antibody – biochemical, small-molecule microarray, 635 nm fluorescence, artefact control for SMM control protein annotation, primary screen (AID 1128); conditions: higher = more signal;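 also: score merges feature fluorescence with signal-to-noise for each printed compound spot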
[2] = test system: Human papillomavirus type 1a E7 protein (residues 1-88); experiment: HPV1a E7 small-molecule binders, primary screen, biochemical, small-molecule microarray, residues 1-88, 635 nm (AID 1129); conditions: small-molecule microarray binding, fluorescence 635 nm; higher = more signal
[3] = biological target: Focal adhesion kinase 1 (Homo sapiens) (UniProt Q05397); experiment: PTK2 protein binding on printed compound slides – biochemical, small-molecule microarray, 635/667 nm fluorescence, BSA, DTT, primary screen (AID 1130); conditions: 635 nm fluorescence, higher = more signal;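 also: composite of spot emission at 667 nm and signal to noise over triplicate slides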
Sequence of Focal adhesion kinase 1 (Homo sapiens) (Q05397 whole entry, looked up): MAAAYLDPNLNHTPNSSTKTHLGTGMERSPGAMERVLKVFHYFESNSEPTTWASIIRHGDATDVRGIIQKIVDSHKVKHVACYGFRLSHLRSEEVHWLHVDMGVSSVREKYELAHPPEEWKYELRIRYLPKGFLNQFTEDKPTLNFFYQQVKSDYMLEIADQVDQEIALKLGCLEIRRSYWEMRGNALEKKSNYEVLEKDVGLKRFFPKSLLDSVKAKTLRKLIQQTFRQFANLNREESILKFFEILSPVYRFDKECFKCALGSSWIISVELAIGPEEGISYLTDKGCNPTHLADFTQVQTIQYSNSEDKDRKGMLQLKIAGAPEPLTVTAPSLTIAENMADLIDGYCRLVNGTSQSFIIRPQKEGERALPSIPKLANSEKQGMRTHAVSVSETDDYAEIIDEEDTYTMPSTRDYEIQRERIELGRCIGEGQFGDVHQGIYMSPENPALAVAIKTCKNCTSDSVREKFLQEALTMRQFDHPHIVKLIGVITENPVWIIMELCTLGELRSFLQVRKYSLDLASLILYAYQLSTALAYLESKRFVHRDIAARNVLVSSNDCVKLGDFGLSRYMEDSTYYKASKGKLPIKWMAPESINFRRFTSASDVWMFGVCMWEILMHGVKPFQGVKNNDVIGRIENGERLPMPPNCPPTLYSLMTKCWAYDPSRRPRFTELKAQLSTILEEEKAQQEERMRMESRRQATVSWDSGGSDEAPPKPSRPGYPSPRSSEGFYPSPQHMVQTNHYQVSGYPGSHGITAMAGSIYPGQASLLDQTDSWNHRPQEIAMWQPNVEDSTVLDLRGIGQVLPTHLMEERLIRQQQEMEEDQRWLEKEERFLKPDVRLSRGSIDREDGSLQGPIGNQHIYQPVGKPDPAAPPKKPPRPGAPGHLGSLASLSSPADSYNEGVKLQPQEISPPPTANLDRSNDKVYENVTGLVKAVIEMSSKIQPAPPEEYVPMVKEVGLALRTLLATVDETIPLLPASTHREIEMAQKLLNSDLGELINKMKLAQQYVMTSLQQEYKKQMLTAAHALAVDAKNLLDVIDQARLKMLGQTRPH

[4] = test system: Fibrinogen (Alexa647-labelled); experiment: Alexa647-fibrinogen binding to printed small molecules – biochemical, small-molecule microarray, 635/667 nm fluorescence, artefact control for SMM control-protein annotation, profiling panel (AID 1131); conditions: fibrinogen-A647 binding fluorescence, higher = more signal;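 also: z-score merges 667 nm fluorescence with per-spot signal-to-noise over triplicate slides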
[5] = biological target: Follistatin (Homo sapiens) (UniProt P19883); experiment: FST protein binding to printed compounds – biochemical, small-molecule microarray, 635/667 nm fluorescence, primary screen (AID 1132); conditions: 635 nm fluorescence, higher = more signal
Sequence of Follistatin (Homo sapiens) (P19883 whole entry, looked up): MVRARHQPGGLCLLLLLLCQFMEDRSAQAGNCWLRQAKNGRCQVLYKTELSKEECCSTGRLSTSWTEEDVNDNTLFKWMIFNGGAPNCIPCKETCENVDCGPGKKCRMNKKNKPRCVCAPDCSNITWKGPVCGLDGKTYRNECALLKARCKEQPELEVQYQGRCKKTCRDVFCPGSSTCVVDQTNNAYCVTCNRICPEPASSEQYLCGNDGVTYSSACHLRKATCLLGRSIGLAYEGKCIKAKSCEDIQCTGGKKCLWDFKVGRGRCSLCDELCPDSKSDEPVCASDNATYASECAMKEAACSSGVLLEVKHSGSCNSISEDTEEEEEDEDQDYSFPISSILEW

[6] = biological target: Fibroblast growth factor 2 (Homo sapiens) (UniProt P09038); experiment: basic fibroblast growth factor binding to printed compounds – biochemical, small-molecule microarray, 635/667 nm fluorescence, primary screen (AID 1133); conditions: FGF2, fluorescence 635/667, higher = more signal
Sequence of Fibroblast growth factor 2 (Homo sapiens) (P09038 whole entry, looked up): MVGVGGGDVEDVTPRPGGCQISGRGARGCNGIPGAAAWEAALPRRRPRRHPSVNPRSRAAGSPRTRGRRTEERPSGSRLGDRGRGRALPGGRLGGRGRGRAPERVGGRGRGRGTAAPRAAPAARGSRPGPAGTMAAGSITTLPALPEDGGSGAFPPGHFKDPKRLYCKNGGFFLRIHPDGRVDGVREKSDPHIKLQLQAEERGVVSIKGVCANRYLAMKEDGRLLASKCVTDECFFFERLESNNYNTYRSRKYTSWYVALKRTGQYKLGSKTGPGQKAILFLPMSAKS

[7] = JC-1 mitochondrial potential readout, lung cancer cells – cell-based, A549, JC-1 fluorescence, basal, 24 h, 100 nL, profiling panel (AID 1138); conditions: higher = more signal;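 also: A549 lung adenocarcinoma cells under basal conditions with no added stimulus; test concentration not given here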
Lefty1 = Lefty1 protein binding to printed compounds – biochemical, small-molecule microarray, 635/667 nm fluorescence, primary screen (AID 1139); conditions: fluorescence 635/667, higher = more signal
[8] = test system: wheat germ agglutinin (Triticum aestivum), Alexa647-labelled; experiment: Alexa647-WGA lectin binding to printed small molecules – biochemical, small-molecule microarray, 635/667 nm fluorescence, artefact control for SMM control-protein annotation, profiling panel (AID 1140); conditions: WGA-A647 binding, 635 nm fluorescence, higher = more signal;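 also: score merges 667 nm feature emission with signal to noise over triplicate slides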
[9] = biological target: Luciferin 4-monooxygenase (Photinus pyralis) (UniProt P08659); experiment: inhibition of purified Photinus pyralis luciferase – biochemical, luminescence, purified enzyme, 2006 set, primary screen (AID 1141); conditions: purified firefly luciferase, SteadyGlo luminescence, 30 min; higher = more signal, called active from +8 up or from −8 down;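 also: cell-free assay with purified firefly luciferase at 100 ng per well in PBS; test concentration not given here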
Sequence of Luciferin 4-monooxygenase (Photinus pyralis) (P08659 whole entry, looked up): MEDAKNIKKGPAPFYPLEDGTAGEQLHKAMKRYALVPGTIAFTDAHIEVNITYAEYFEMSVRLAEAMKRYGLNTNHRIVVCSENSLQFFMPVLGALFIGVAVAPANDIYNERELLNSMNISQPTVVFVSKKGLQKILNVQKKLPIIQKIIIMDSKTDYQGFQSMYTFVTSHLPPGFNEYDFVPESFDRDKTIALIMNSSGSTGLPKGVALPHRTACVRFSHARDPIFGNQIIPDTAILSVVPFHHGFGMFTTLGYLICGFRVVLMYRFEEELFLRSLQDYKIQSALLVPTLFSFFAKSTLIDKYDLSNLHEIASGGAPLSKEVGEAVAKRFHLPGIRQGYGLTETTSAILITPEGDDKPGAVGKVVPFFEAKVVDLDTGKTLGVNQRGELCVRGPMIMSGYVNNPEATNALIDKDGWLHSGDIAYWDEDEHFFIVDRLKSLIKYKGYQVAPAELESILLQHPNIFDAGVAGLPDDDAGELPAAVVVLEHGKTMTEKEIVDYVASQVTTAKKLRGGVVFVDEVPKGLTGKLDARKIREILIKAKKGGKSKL

Compound	composite z-score [1]	composite z-score [2]	composite z-score [3]	composite z-score [4]	composite z-score [5]	composite z-score [6]	z-score [7]	composite z-score (Lefty1)	composite z-score [8]	z-score [9]
CO[C@H]1COC(=O)[C@H](C)COC(=O)CC=C[C@@H](C)[C@H](OC)COC(=O)CC=C[C@@H]1C	0.0475	-0.774	-0.117	-0.217	1.16	1.41	1.11	1.15	-0.531	-1.59 (inactive)
O=C1[C@H]2[C@H]3[C@H](O)[C@H](O)CC(=NOC[C@@H](O)COCc4ccco4)[C@H]3CC[C@H]2C(=O)N1Cc1ccc2c(c1)OCO2	0.729	-0.413	-0.237	-0.447	1.3	1.57	-0.0273	1.25	-0.186	0.546 (inactive)
O=C(CS)NCCCCCNC(=O)[C@H]1C[C@H]2C(=O)N3CCC[C@H]3C(=O)N2[C@H]1c1cccc(OCCO)c1	3.13	1.11	2.11	0.65	1.45	1.92	0.509	1.65	0.777	-1.22 (inactive)
COCCOC(=O)N1C(=O)[C@@]2(c3cc(C#Cc4ccc(OC)cc4)ccc31)[C@H](C(=O)N1CCN(c3ncccn3)CC1)[C@H]1C(=O)O[C@H](c3ccccc3)[C@H](c3ccccc3)N1[C@@H]2c1ccc(OCCO)cc1	0.233	0.202	0.253	0.274	1.26	1.06	-1.15	0.786	0.769	-0.411 (inactive)
CCOC(=O)[C@H](Cc1ccccc1)NC(=O)CCC1CC(OC(=O)NCCc2ccc(F)cc2)CC2(CCCC(COC(=O)NCC(c3ccccc3)c3ccccc3)O2)O1 (stereo not given in full)	0.999	0.517	0.111	0.7	0.831	0.563	0.597	0.68	0.554	0.715 (inactive)
C=C(COC)/C(=C/C[C@H](OC(=O)c1ccncc1)c1ccc(CO)o1)c1cc(C(=O)OC)ccc1OC	1.38	1.12	-0.113	-0.0921	1.22	1.32	-0.713	1.14	0.113	-0.448 (inactive)
CCOC(=O)CCN1C(=O)[C@H]2[C@H]3[C@H](O)C=CC(=O)[C@@H]3CC[C@H]2C1=O	0.147	0.621	0.122	0.11	0.488	0.49	0.0322	0.345	0.307	-0.371 (inactive)
COCCOC(=O)N1C(=O)[C@@]2(c3cc(C#Cc4ccc(OC)cc4)ccc31)[C@H](c1ccc(O)cc1)N1[C@H](c3ccccc3)[C@H](c3ccccc3)OC(=O)[C@H]1[C@@H]2C(N)=O	0.308	1.17	0.126	0.972	1.3	0.852	-1.47	0.728	0.779	0.556 (inactive)
CO[C@H]1COC(=O)[C@@H]2CCCN2C(=O)[C@@H](C)COC(=O)CC=C[C@@H]1C	1.42	-0.217	-0.114	0.112	1.02	1.46	-0.409	0.898	-0.114	1.29 (inactive)
CCOc1ccc(N2C(=O)/C(=C/C=C/c3ccccc3OC)S(=O)(=O)C2c2cccc([N+](=O)[O-])c2)cc1 (stereo not given)	-0.359	0.339	0.0604	0.441	0.475	0.235	2.31	0.23	0.432	-0.889 (inactive)
CC(C)=CCCC(C)=CCON=C1[C@H]2CCn3c(=O)n(Cc4cc5c(cc4Cl)OCO5)c(=O)n3[C@H]2[C@H](O)[C@@H]2O[C@H]12	0.321	0.349	0.138	0.544	0.908	0.367	-0.939	0.889	-0.0863	0.196 (inactive)
CCN1C(=O)[C@H]2[C@H]3[C@H](O)[C@H](O)CC(=NOCc4ccccc4)[C@H]3CC[C@H]2C1=O	-0.364	0.359	0.155	0.443	0.213	0.22	-0.442	0.228	-0.077	0.243 (inactive)
COC(=O)[C@H](C)NC(=O)CCC1CC(OC(=O)NCc2ccc3c(c2)OCO3)CC2(CCCC(COC(=O)NCCOc3ccccc3)O2)O1 (stereo not given in full)	0.486	1.15	0.0281	0.59	0.463	1.09	1.09	0.735	0.262	-0.314 (inactive)
CC(C)NC(=O)[C@@]1(c2ccc([N+](=O)[O-])cc2)CC(=O)N(CC23CC4CC(CC(C4)C2)C3)[C@@H]1c1ccc(CO)cc1I	0.0833	1.14	0.457	-0.206	1.06	0.444	1.01	-0.167	0.403	0.355 (inactive)
COC(=O)[C@@]1(Cc2ccccc2)[C@H]2c3cc(C(=O)N4CCCC4)n(Cc4ccccn4)c3C[C@H]2CN1C(=O)c1ccccc1	1.81	1.26	0.846	0.412	1.24	0.354	0.449	0.19	0.236	1.93 (inactive)
O=C1[C@H]2[C@H]3[C@H](O)[C@H](O)CC(=NO[C@@H]4O[C@H](CO)[C@@H](O)[C@H](O)[C@H]4O)[C@@H]3CC[C@H]2C(=O)N1c1ccc(F)cc1F	0.537	0.534	-0.33	0.273	0.438	0.209	0.242	0.386	0.0553	0.523 (inactive)
CCCCCCc1nc(CCCc2cc3c(c(CCCCCC)n2)[Si](C(C)C)(C(C)C)O[C@H]3c2ccccc2)cc2c1[Si](C(C)C)(C(C)C)O[C@H]2c1ccccc1	-0.246	-0.526	-0.43	-1.19	0.385	-0.0811	0.669	0.778	-0.0778	0.733 (inactive)

Compound	composite z-score [1]	composite z-score [2]	composite z-score [3]	composite z-score [4]	composite z-score [5]	composite z-score [6]	z-score [7]	composite z-score (Lefty1)	composite z-score [8]	z-score [9]
Cc1cc2c(nc1C)CCCN2CC(O)CN1CCN(C)CC1 (stereo not given)	1.51	0.1	0.648	-0.702	0.936	0.688	0.63	0.409	1.02	0.246 (inactive)
COC(=O)CC=C[C@@H](C)[C@@H](C=NO[C@H](C)c1cn([C@@H]2COC[C@H]2O)nn1)OC	1.19	0.695	-0.0208	-0.0974	0.341	0.796	0.014	0.645	-0.116	-0.287 (inactive)
CO[C@@H]1COC(=O)CC=C[C@@H](C)[C@@H]2C=C[C@H](O)[C@@H](COC(=O)CCC[C@H]1C)O2	1.59	-0.442	-0.382	-0.478	1.06	1.3	-0.992	1.08	-0.0297	0.732 (inactive)
O=C1C2=CC[C@H]3C(=O)N(Cc4ccc5c(c4)OCO5)C(=O)[C@H]3[C@H]2[C@H](O)[C@@H]2O[C@H]12	1.06	0.383	0.009	0.459	0.281	0.597	0.738	0.408	-0.0306	-0.272 (inactive)
COc1ccc(O[C@H]2C=C[C@@H](c3ccccc3)O[C@@H]2COC(=O)CCC(C)=NOC[C@@H](C)[C@H](OCc2ccccc2)C(C)C)cc1	0.904	-0.834	-0.592	-1.24	-0.865	-0.621	-0.345	-0.338	-0.606	1.05 (inactive)
CCc1cc2c(nc1CC)CCN(CCC(C)=NOC(C)CN1CCCc3nc(C)c(C)cc31)C2 (stereo not given)	-0.295	0.973	0.63	0.398	1.31	0.631	1.2	1.29	0.467	0.62 (inactive)
COC(=O)[C@H](C)NC(=O)CCC1CC(OC(=O)NCc2cccc3ccccc23)CC2(CCCC(COC(=O)NCCc3ccc(Cl)cc3)O2)O1 (stereo not given in full)	0.591	1.06	0.178	0.228	0.225	0.212	0.179	1.03	0.411	0.632 (inactive)
CCOC(=O)C[C@H]1[C@H](OC(=O)c2cc3ccccc3oc2=O)[C@@H](NC(=O)c2ccc3ccccc3n2)c2cc(OCCCO)ccc2N1C(=O)c1ccccc1	1.06	0.803	0.513	0.584	1.14	1.23	-0.837	0.606	0.354	0.497 (inactive)
CC(C)C[C@@H]1NC(=O)[C@H]2C[C@@H](C(=O)NCCCCCCN(C)C)[C@@H](c3cccc(OCCO)c3)N2C1=O	2.19	1.01	0.204	0.0478	1.3	1.6	-0.0993	1.65	0.591	-0.156 (inactive)
O=C1O[C@@H](c2ccccc2)[C@@H](c2ccccc2)N2[C@@H](c3ccc(O)cc3)[C@]3(C(=O)Nc4ccccc43)[C@@H](C(=O)O)[C@H]12	3.02	1.2	0.49	0.508	-0.167	-0.352	-0.517	-0.351	0.547	-0.0041 (inactive)
C=CCOC(=O)[C@H]1[C@@H]2C(=O)O[C@@H](c3ccccc3)[C@@H](c3ccccc3)N2[C@@H](c2ccc(OCCOC(=O)[C@H]3C[C@H]4C(=O)N[C@@H](Cc5ccccc5)C(=O)N4[C@H]3c3ccc(O)cc3)cc2)[C@]12C(=O)Nc1ccccc12	2.22	1.13	1.23	0.51	1.46	1.67	-1.58	1.46	0.654	-2.01 (inactive)
COc1ccc(O[C@H]2C=C[C@@H](c3ccccc3)O[C@@H]2COC(=O)CCC(C)=NOCC[C@@H]2C=C[C@H](OC(C)=O)[C@@H](COC(C)=O)O2)cc1	0.545	-0.129	0.151	0.351	0.612	0.168	0.213	0.342	0.193	1.03 (inactive)
C=C(/C(=C/C[C@H](OC(=O)c1ccncc1)c1ccc(OCCO)cc1)c1cnc2ccccc2c1)C(C)C	0.426	1.21	0.144	0.853	1.47	1.82	1.26	1.52	0.843	-2.12 (inactive)
CC(CCN1CCc2nc(-c3ccccc3)c(-c3ccccc3)cc2C1)=NOC(C)CN1CCCCc2nc(C)c(C)cc21 (stereo not given)	0.605	0.791	0.718	0.845	0.47	0.489	1.52	0.593	0.264	-0.0959 (inactive)
COC(=O)C1(C)C=C2C(=C(c3ccccc3)C(=O)C2C)CN1 (stereo not given)	1.57	0.0147	0.0183	0.494	-0.882	-0.253	-0.353	-1.5	0.264	1.89 (inactive)
C=C(/C(=C/C[C@H](OC(C)=O)c1ccc(OCCO)cc1)c1cnc2ccccc2c1)C(C)C	0.888	1.19	-0.0763	0.921	1.45	1.31	0.414	1.48	0.585	-0.477 (inactive)
